Screens from PubChem BioAssay.
Rows were chosen to be rich in hits. Some 3.4% of all compounds tested hit in one or more screens of this group.
Tau ThT inhib: tau fibrillization inhibition (ThT binding) | AID 1460 | recombinant tau K18 P301L, heparin-induced fibrillization, ThT fluorescence | Potency, µM (top dose mostly 57.4 µM), most hits filed as inhibitors | 2.1% of 270,000 active; note: nearly all actives have a fitted effect of over 55% in size
Target sequence (P10636 561-689 P618L limits assumed): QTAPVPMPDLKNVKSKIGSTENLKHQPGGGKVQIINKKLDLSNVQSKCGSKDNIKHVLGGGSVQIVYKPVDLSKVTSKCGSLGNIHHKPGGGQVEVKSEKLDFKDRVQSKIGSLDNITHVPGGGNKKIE
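K18 P301L tau (15 uM + 0.24 uM Alexa 594-tagged), heparin 20 uM, NaOAc pH 7, 6 h 37 C; ThT 30 uM, 1 h RT, ex 450/em 510 nm.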
Tau fluor cs: counter-screen for tau fibril formation inhibitors; 0.93% of 280,000 active; Potency, µM (series often up to 57.7 µM); tau K18 P301L Alexa594 fluorescence, heparin fibrillization; note: nearly all actives have a fitted effect of over 55% in size
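Human tau K18 P301L (15 uM unlabeled, 0.24 uM Alexa 594-labeled) in 100 mM sodium acetate pH 7 with 20 uM heparin, 6 hr at 37 C. ThT 30 uM added, 1 hr ambient; Alexa 594 FP and total fluorescence read at 555/632 nm.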
KDM4E inh: inhibitors of human JMJD2E histone demethylase. 1.6% of 230,000 active. Potency, µM (highest dose often 57.1 µM), usual class: inhibitors. JMJD2E catalytic domain, FDH-coupled NADH fluorescence (FDH is formaldehyde dehydrogenase). AID 2147; active = well fitted inhibition curve with a large enough effect, not every such curve was filed as active; inconclusive = small, poorly fitted or top-dose-only effect, or another doubt; inactive = no such curve, though single readings can be large or run the other way; note: nearly all actives have a fitted effect of over 50% in size
Tau fibril FP: blocks human tau fibril formation measured by polarization. P10636. K18 P301L tau heparin fibrillization, Alexa594 FP, 6 h. Potency, µM (series often up to 57.7 µM), actives largely listed as inhibitors. 0.39% of 280,000 active. AID 1468; note: nearly all actives have a fitted effect of over 55% in size
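Steps: dispense K18 P301L tau (15 uM plus 0.24 uM Alexa 594 tracer, final) in pH 7 sodium acetate; add compound; add heparin (20 uM final); incubate 6 hr, 37 C; add ThT (30 uM final); after 1 hr ambient, read FP.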
RGS12 GoLoco inh: RGS12 GoLoco-Gai1 interaction inhibition; 0.44% of 230,000 active; AID 880; Gai1:RGS12 GoLoco peptide FP, rhodamine, 10 min; P63096; Potency, µM (top dose mostly 61.6 µM), actives largely listed as inhibitors; active = well fitted inhibition curve with a large enough effect, not every such curve was filed as active; inactive = no such curve, though single readings can be large or run the other way; note: nearly all actives have a fitted effect of over 30% in size
Target sequence (P63096 whole entry, looked up): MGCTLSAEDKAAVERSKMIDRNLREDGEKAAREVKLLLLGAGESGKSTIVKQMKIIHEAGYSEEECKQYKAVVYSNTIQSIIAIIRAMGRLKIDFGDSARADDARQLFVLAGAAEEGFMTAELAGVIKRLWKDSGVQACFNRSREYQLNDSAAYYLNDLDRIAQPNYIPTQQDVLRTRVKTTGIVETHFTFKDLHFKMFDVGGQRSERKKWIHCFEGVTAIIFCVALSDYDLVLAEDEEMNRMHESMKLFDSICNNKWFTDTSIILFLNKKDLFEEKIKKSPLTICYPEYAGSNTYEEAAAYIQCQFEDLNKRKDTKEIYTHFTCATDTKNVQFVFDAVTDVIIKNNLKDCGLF
A number is an active result; i = inactive; ? = inconclusive; nt = no result given; [ ] = dose if it differs, or a comment. Unless noted, calls come from the whole dose curve; as a rule, active = well fitted curve in the direction sought with a large enough effect; inconclusive = small, poorly fitted or top-dose-only effect, or another doubt; inactive = no such curve, though single readings can be large; an effect the other way counts as inactive or inconclusive.

SMILES | Tau ThT inhib | Tau fluor cs | KDM4E inh | Tau fibril FP | RGS12 GoLoco inh
C[C@@]1(C(=O)O)NCCc2cc(O)c(O)cc21 | 25.1µM | ? | ? | ? | i
COc1ccc(-c2cc(=O)n(-c3ccc([N+](=O)[O-])cc3)[nH]2)cc1 | 11µM | ? | ? | i | i
CCOc1ccccc1NC(=O)Cn1c(=O)nc(-c2ccccc2F)c2cc(Cl)ccc21 | ? | i | nt | i | nt
CC(C)(C)C1CCC(OC(=O)CN2CCOCC2)CC1 (stereo not drawn) | i | i | i | i | i
COc1ccccc1N1CCN(/N=C/c2cc(OC)c(O)c(OC)c2)CC1 | i | i | i | i | 2.82µM
CC(=O)N1CC=C2C(C#N)=C(N)C(C#N)(C#N)[C@H](c3ccoc3)[C@H]2C1 | ? | i | ? | ? | i
COC(=O)c1ccc2nc(C)c(C)nc2c1 | i | i | i | i | i
COc1ccccc1-c1cc(C(=O)Nc2cc(Cl)ccc2O)no1 | i | 7.9µM[quencher] | nt | i | nt
C=CCCC(=O)Nc1nc(C)c(-c2csc(Nc3ccc(Cl)cc3Cl)n2)s1 | 7.9µM | 14µM[quencher] | i | i | i
Cc1ccc(CSC2=NC(C)(C)Nc3ccccc32)c(C)c1 | ? | 14µM[quencher] | nt | i | nt
COc1ccc(-c2c(C)nn3c(-c4ccccc4)cc(-c4ccccc4)nc23)cc1OC | i | ? | nt | i | nt
Oc1ccc(/C=N/N2CCOCC2)c(O)c1O | 8.9µM | i | 25µM | 10µM | i
COCC(=O)N1c2nc(C(C)C)nn2C2(CCCCC2)[C@@H]2CCCC[C@@H]21 | i | i | nt | i | nt
Cc1ccccc1NC(=O)/C(C#N)=C\c1cc(C)n(-c2ccc(C(=O)O)cc2)c1C | nt | i | 20µM | i | i
COc1ccc(CS(=O)(=O)/C(Cl)=C(/Cl)C(=O)Nc2ccc(OC)nc2)cc1 | 7.9µM | i | i | ? | i
COc1ccccc1Oc1coc2c(CN(C)C)c(O)ccc2c1=O | i | i | ? | i | i
COc1cccc(C(=O)NCCSc2c(C)[nH]c3ccccc23)c1OC | nt | ? | i | i | i
Cc1cccc(OCCNc2cc(N3CCN(CCO)CC3)ccc2[N+](=O)[O-])c1 | 28.2µM | ? | i | i | nt
Cc1cccc(-n2c(C)cc(C=C3C(=O)c4ccccc4C3=O)c2C)c1 | ? | i | i | i | i
CC1(C)Cc2ccccc2C(Nn2cnnc2)=N1 | i | i | i | i | i
CCc1ccc(CN(C(=O)Nc2cccc(Cl)c2)c2ccccn2)cc1 | i | ? | nt | ? | nt
CCN(C(=O)c1cn(CC(C)C)c(=O)c2cc(OC)c(OC)cc12)c1cc(OC)ccc1OC | i | i | nt | i | nt
CC(C)(C)c1ccc(NC(=O)CSc2nnc(-c3n[nH]c4ccccc34)o2)cc1 | i | ? | i | 32µM | i
CC1CCN(S(=O)(=O)c2ccc3c(c2)CCN3C(=O)Nc2ccccc2Br)CC1 | i | i | nt | i | nt
Cc1ccc2oc(C(=O)NCC(c3ccc(Cl)cc3)N3CCOCC3)c(C)c2c1 (stereo not drawn) | ? | i | nt | i | nt
SMILES | Tau ThT inhib | Tau fluor cs | KDM4E inh | Tau fibril FP | RGS12 GoLoco inh
COC(=O)CSCc1nc2ccccc2[nH]c1=O | 32µM | i | ? | ? | i
CC(C)OC(=O)C(=O)NNc1ccccc1 | i | i | i | i | i
O=C(/C=C/c1ccco1)NC(=S)Nc1ccc(N2CCCC2)cc1 | 3.5µM | ? | 11µM | i | i
COc1ccc2[nH]c(C)c(CCN(Cc3cccs3)C(=S)Nc3cccc(F)c3)c2c1 | ? | 10µM[quencher] | i | i | i
O=C(CSc1nc2c(cnn2-c2ccc(F)cc2)c(=O)[nH]1)N1N=C(c2cccs2)CC1c1ccc(F)cc1 (stereo not drawn) | ? | i | 5.01µM | i | i
COc1cc2c(cc1OC)-c1n[nH]c(=S)n1C(C)(C)C2 | i | i | ? | i | i
COc1ccccc1CNC(=O)CSc1ccc(-c2sc(-c3ccccc3)nc2C)nn1 | ? | i | nt | i | nt
O=c1[nH]c(S)c(/C=C2\C=Nc3ccccc32)s1 | 1.41µM | ? | i | ? | i
CCOc1ccc(N(C)S(=O)(=O)c2ccc(C)c(C(=O)OCC(=O)c3c[nH]c4ccccc34)c2)cc1 | i | ? | i | 8.9µM | i
CC(C)CCNS(=O)(=O)c1ccc(N2CCCCS2(=O)=O)cc1 | i | i | nt | i | nt
O=C(CSc1nc2ccc(Nc3nc(N4CCCC4)nc(N4CCCC4)n3)cc2s1)NCc1ccco1 | nt | i | 20µM | i | i
CCOc1ccc(-c2nc(-c3ccccc3)c(-c3ccccc3)[nH]2)cc1OCC | i | ? | nt | ? | nt
Cc1ccc(NC(=O)c2c(C)oc3ncn(CC(C)C)c(=O)c23)nc1 | i | i | nt | i | nt
COC(=O)c1ccccc1N/C=C1\CCc2c(c(C)nn2-c2ccccn2)C1=O | 14.1µM | ? | ? | ? | i
CC1=CC(C)(C)n2c(O)c(N=N)c3cc(C)cc1c32 | 28µM | ? | i | ? | i
COc1ccc(-c2cnc(N)nc2-c2ccc(OCc3ccccc3)cc2O)cc1 | i | ? | i | ? | i
Fc1ccc(/C=C\c2nccc3c2[nH]c2ccccc23)cc1 | ? | ? | ? | i | i
COC(=O)c1cc(NC(=O)c2cccc(C(F)(F)F)c2)c(=O)oc1C/C=N/OCc1cccc(Cl)c1Cl | ? | i | 20µM | i | i
COc1ccccc1Nc1nc(NCC(C)C)nc(N)c1[N+](=O)[O-] | ? | ? | i | i | i
COc1cccc(/C=N/NC(=O)CNC(=O)C2COc3ccccc3O2)c1O (stereo not drawn) | i | i | 18µM | i | i
CCOC(=O)N1CCN(c2ncnc3c2[nH]c2ccc(OC)cc23)CC1 | 8.9µM | i | ? | i | i
Cc1ccc(NC(=O)CSc2nc3ccc(NC(=O)c4cccs4)cc3s2)cc1 | i | ? | nt | ? | nt
N=C1[C@@H](O)[C@]2(I)c3ccccc3N3C(=N)[C@H](O)[C@@H]4c5ccccc5N1[C@@H]4[C@@H]32 | nt | nt | nt | nt | 2.2µM
COc1cccc(/C=N/NC(=O)C[n+]2ccccc2)c1O | ? | i | 14µM | i | i
Cc1ccc(OCCN2CCN(CC(O)Cn3c4ccccc4c4ccccc43)CC2)cc1 (stereo not drawn) | ? | i | 8.9µM | i | i
SMILES | Tau ThT inhib | Tau fluor cs | KDM4E inh | Tau fibril FP | RGS12 GoLoco inh
Cc1cc(C)c(C(CC(=O)c2cccs2)C(C#N)C#N)c(C)c1 (stereo not drawn) | 25µM | i | i | i | i
CC(=O)C1=C(C)NC(SCC(=O)c2cc(Cl)ccc2Cl)=C(C#N)C1c1ccco1 (stereo not drawn) | 28.2µM | ? | ? | ? | i
CCOC(=O)c1ccc(CC(=O)c2ccc(O)c(O)c2O)o1 | 16µM | ? | 3.2µM | 22µM | i
O=C1/C(=C/c2ccco2)SC(=S)N1c1cccnc1 | 16µM | ? | ? | ? | i
C=CCn1c(O)c(N=NC(=O)CNC(=O)/C=C/c2ccc(OC)cc2)c2ccccc21 | 12.6µM | i | i | i | i
CCOC(=O)C1=C(C)N(c2ccccc2)C(=O)/C1=C\c1ccc(O)c(OC)c1 | nt | 25.1µM[quencher] | 4.47µM | 35.5µM | i
Cc1sc2ncnc(N/N=C/c3ccc(O)cc3)c2c1C | 4.47µM | 12.6µM[quencher] | i | i | i
